# Reference: PubChem BioAssay
# The source made the active and inactive calls. Unless noted, how the calls were made is not given here.
# Key:
# [1] = A549 cell viability effects, profiling panel, calcein-AM fluorescence, 48 h, basal (AID 1162); details: higher = more signal; further: test concentration not given here
# [2] = adipocyte viability effects, profiling panel, cell-based, 3T3-L1 adipocytes, calcein-AM fluorescence, 48 h, basal (AID 1163); details: 3T3-L1 adipocytes viability, higher = more signal; further: test concentration not given here
# [3] = HepG2 cell viability effects, profiling panel, calcein-AM fluorescence, 48 h, basal (AID 1164); details: higher = more signal; further: test concentration not given here
# [4] = MM1S cell viability effects, profiling panel, calcein-AM fluorescence, 48 h, basal (AID 1165); details: higher = more signal;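 further: viability of MM1S multiple myeloma cells under basal unstimulated conditions; test concentration not given here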
# [5] = basal RPMI8226 viability, no added stimulus, profiling panel, cell-based, calcein-AM fluorescence, 48 h, PK04 Diversity Set (AID 1166); details: RPMI8226 myeloma viability, higher = more signal;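 further: cells grown under basal conditions without added stimulus; test concentration not given here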
# [6] = basal HepG2 mitochondrial membrane potential changes, profiling panel, cell-based, JC-1 fluorescence, 24 h, 100 nL compound (AID 1167); details: higher = more signal; further: test concentration not given here
# [7] = basal 3T3-L1 adipocyte mitochondrial potential changes, profiling panel, cell-based, JC-1 fluorescence, 3T3-L1 adipocytes, 24 h, 100 nL compound (AID 1168); details: JC-1 mitochondrial fluorescence, higher = more signal, called active from +8 up or from −8 down; further: test concentration not given here
# [8] = basal RPMI8226 mitochondrial membrane potential changes, profiling panel, cell-based, JC-1 fluorescence, 24 h, 100 nL compound (AID 1169); details: RPMI8226 myeloma, JC-1 mitochondrial potential fluorescence, higher = more signal; further: test concentration not given here
# [9] = basal MM1S mitochondrial membrane potential changes, profiling panel, cell-based, JC-1 fluorescence, 24 h, 100 nL compound (AID 1170); details: higher = more signal; further: test concentration not given here
# [10] = A549 lung cancer cell viability effects, profiling panel, resazurin fluorescence, 24 h, PK04 Diversity Set (AID 1171); details: higher = more signal, called active from +8 up or from −8 down; further: test concentration not given here
# [11] = HepG2 liver cancer cell viability effects, profiling panel, resazurin fluorescence, 24 h, PK04 Diversity Set (AID 1172); details: higher = more signal; further: test concentration not given here
# [12] = basal S. cerevisiae growth modulation, no modifier, primary screen, OD600, strain BY4716, 24 h, basal condition (AID 1173); details: OD600, 24 h, higher = more signal, called active from +8 up or from −8 down
# [13] = MM1S myeloma cell viability, profiling panel, resazurin fluorescence, basal, 24 h, PK04 Diversity Set (AID 1174); details: higher = more signal, called active from +8 up or from −8 down;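 further: MM1S multiple myeloma cell line; test concentration not given here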
# [14] = target: Dihydroorotate dehydrogenase (quinone), mitochondrial (Plasmodium falciparum (isolate 3D7)) (UniProt Q08210); experiment: PfDHODH enzyme inhibitors, primary screen, biochemical, C-terminal His tag, absorbance 600 nm (AID 1175); details: DCIP absorbance 600 nm, higher = more signal, called active from +8 up or from −8 down;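 further: recombinant parasite enzyme with a five histidine tag at its C terminus; test concentration not given here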
# [15] = P. aeruginosa biofilm formation inhibitors, primary screen, strain PAO1, LB-PBS medium, absorbance 600 nm (AID 1176); further: test concentration not given here; details: P. aeruginosa PAO1 growth/biofilm, A600, 12 h; higher = more signal
# [16] = S. cerevisiae RM11-1a growth modifiers, primary screen, strain RM11-1a, OD600, basal, 24 h (AID 1177); details: OD600, 24 h, higher = more signal, called active from +8 up or from −8 down;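 further: cultures grown under basal conditions with no added stressor; test concentration not given here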
# [17] = E. coli acrAB mutant growth effects, primary screen, E. coli filamentation inducers, strain DRC39, OD650, 24 h (AID 1178); details: higher = more signal, called active from +8 up or from −8 down;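 further: growth measured as culture turbidity by optical density at 650 nm; test concentration not given here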
# [18] = E. coli acrAB mutant growth effects, primary screen, E. coli filamentation inducers, strain DRC39, OD650, 48 h (AID 1179);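 further: screen aims at cell division blockers that make cells filament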; details: E. coli DRC39 delta-acrAB growth, higher = more signal, called active from +8 up or from −8 down
# [19] = RPMI8226 myeloma cell viability, profiling panel, resazurin fluorescence, basal, 24 h, PK04 Diversity Set (AID 1180); details: higher = more signal;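 further: RPMI8826 multiple myeloma cell line at 5000 cells per well; test concentration not given here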
# [20] = target: E3 ubiquitin-protein ligase XIAP (Homo sapiens) (UniProt P98170); experiment: XIAP binders, primary screen, biophysical, small-molecule microarray, fluorescence 635 nm (AID 1181); details: small-molecule microarray binding, higher = more signal;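 further: score merges 667 nm emission and signal to noise over triplicate slides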
# E3 ubiquitin-protein ligase XIAP (Homo sapiens), sequence (P98170 whole entry, looked up): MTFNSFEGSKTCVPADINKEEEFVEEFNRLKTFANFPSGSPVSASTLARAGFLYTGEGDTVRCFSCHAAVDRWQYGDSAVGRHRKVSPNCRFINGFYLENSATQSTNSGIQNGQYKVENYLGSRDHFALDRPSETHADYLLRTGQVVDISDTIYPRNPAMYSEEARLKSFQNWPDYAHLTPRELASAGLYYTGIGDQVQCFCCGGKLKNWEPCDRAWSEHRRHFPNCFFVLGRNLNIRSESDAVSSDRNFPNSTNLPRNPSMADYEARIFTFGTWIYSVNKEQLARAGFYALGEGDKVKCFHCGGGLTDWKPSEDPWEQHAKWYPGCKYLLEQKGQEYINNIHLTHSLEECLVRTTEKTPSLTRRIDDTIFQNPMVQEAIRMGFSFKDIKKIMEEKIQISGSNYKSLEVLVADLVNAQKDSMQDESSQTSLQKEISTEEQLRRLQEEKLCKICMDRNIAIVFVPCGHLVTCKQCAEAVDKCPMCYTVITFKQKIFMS
# Dihydroorotate dehydrogenase (quinone), mitochondrial (Plasmodium falciparum (isolate 3D7)), sequence (Q08210 whole entry, looked up): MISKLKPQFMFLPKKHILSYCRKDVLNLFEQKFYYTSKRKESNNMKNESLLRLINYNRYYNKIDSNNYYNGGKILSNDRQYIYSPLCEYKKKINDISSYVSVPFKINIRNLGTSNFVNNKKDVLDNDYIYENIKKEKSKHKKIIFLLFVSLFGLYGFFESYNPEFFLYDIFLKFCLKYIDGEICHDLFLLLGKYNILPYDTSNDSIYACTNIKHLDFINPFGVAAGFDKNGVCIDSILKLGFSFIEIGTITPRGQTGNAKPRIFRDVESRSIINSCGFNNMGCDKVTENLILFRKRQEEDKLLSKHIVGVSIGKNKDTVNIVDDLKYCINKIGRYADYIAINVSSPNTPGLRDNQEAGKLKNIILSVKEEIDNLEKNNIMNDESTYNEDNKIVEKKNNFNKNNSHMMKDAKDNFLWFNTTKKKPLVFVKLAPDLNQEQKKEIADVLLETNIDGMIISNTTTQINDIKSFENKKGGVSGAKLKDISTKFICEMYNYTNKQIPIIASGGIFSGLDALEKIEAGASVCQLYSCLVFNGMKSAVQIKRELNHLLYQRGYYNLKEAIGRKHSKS
SMILES,z-score [1],z-score [2],z-score [3],z-score [4],z-score [5],z-score [6],z-score [7],z-score [8],z-score [9],z-score [10],z-score [11],z-score [12],z-score [13],composite z-score [14],z-score [15],z-score [16],z-score [17],z-score [18],z-score [19],composite z-score [20]
COc1ccc(C#Cc2ccc3c(c2)[C@]2(C(=O)N3)[C@H](c3ccc(O)cc3)N3[C@H](c4ccccc4)[C@H](c4ccccc4)OC(=O)[C@H]3[C@@H]2C(=O)O)cc1,-0.884,0.943,0.127,-2.24,-2.2,-3.68,-0.742 (inactive),-0.28,-0.361,0.344 (inactive),0.275,-1.16 (inactive),0.504 (inactive),-2.78 (inactive),1.15 (inactive),0.0708 (inactive),0.355 (inactive),-0.341 (inactive),0.801,0.126
CC1=C([C@H](O)CCc2ccccc2)[C@H](CO)[C@@H]2C(=O)N(C)C(=O)[C@@H]2C1,1.18,-0.371,-0.473,0.236,-0.245,-0.622,0.459 (inactive),-0.0985,-0.279,-0.39 (inactive),-0.0457,-2.32 (inactive),-0.382 (inactive),-1.2 (inactive),0.176 (inactive),0.291 (inactive),0.15 (inactive),0.181 (inactive),0.149,-0.152
COc1ccc([Si](C)(C)[C@@H]2[C@@H](CC(=O)N3Cc4ccccc4C[C@H]3CO)O[C@]3(C(=O)N(C)c4ccccc43)[C@H]2C)cc1,-2.16,0.0677,-4.12,-2.66,-4.4,-0.682,1.08 (inactive),-1.14,-2.28,-1.42 (inactive),-1.35,-2.33 (inactive),-2.97 (inactive),0.0586 (inactive),1.81 (inactive),1.87 (inactive),1.21 (inactive),0.403 (inactive),-4.65,-0.0095
C=CC[C@@]1(C(=O)N2CCOCC2)N=C(c2ccc(OCCCO)cc2)O[C@@H]1c1ccccc1CN=[N+]=[N-],1.42,0.563,1.09,-0.909,-0.697,1.97,-0.212 (inactive),-0.838,-0.845,0.278 (inactive),0.0491,0.0155 (inactive),0.118 (inactive),0.159 (inactive),0.137 (inactive),-0.109 (inactive),-0.0245 (inactive),0.443 (inactive),-0.052,0.184
O=C1C2C=CC(C(O)c3ccccc3)N(Nc3ccccc3F)C2C(=O)N1c1ccccc1 (stereo not given),-0.826,-0.717,0.925,-1.06,0.379,0.12,-0.0776 (inactive),-1.04,-1.29,-0.412 (inactive),0.688,-1.64 (inactive),-1.07 (inactive),-0.104 (inactive),0.629 (inactive),0.0428 (inactive),-0.737 (inactive),0.206 (inactive),0.466,0.258
C=CCOC(=O)[C@H]1[C@@H]2C(=O)O[C@@H](c3ccccc3)[C@@H](c3ccccc3)N2[C@@H](c2ccc(OCCOC(=O)[C@@H]3C[C@@H]4C(=O)N5CCC[C@H]5C(=O)N4[C@@H]3c3ccc(O)cc3)cc2)[C@]12C(=O)Nc1ccc(I)cc12,-0.455,0.276,0.018,0.0967,-0.0749,-1.24,0.88 (inactive),-0.655,-1.37,-0.273 (inactive),-0.384,1.04 (inactive),-0.996 (inactive),-1.13 (inactive),3.91 (inactive),1.08 (inactive),-0.102 (inactive),0.0802 (inactive),-0.686,-0.083
COCCOC(=O)N1C(=O)[C@@]2(c3cc(C#CC4(O)CCCCCC4)ccc31)[C@H](c1ccc(O)cc1)N1[C@H](c3ccccc3)[C@H](c3ccccc3)OC(=O)[C@H]1[C@@H]2C(=O)NC[C@H](O)c1ccccc1,0.121,0.266,-0.31,-1.49,-3.49,-2.3,-1.27 (inactive),-1.15,-0.715,0.0025 (inactive),0.267,0.31 (inactive),-1.45 (inactive),0.658 (inactive),1.29 (inactive),0.657 (inactive),0.157 (inactive),-0.105 (inactive),-1.62,0.367
CCCC[C@@H]1C[C@H]1[C@@H](NC(=O)c1ccccc1)c1ccc(C(F)(F)F)cc1,-1.46,-0.999,-0.959,0.256,-0.372,0.494,-0.259 (inactive),0.677,-1.24,-0.0143 (inactive),1.09,0.628 (inactive),0.142 (inactive),0.573 (inactive),0.479 (inactive),0.176 (inactive),0.1 (inactive),0.155 (inactive),0.329,-0.369
